Results from the supplement of paper PMC11732987, “Enantioselective OTUD7B fragment discovery through chemoproteomics screening and high-throughput optimisation” (Communications Chemistry, 2025).

Assays:
Test in all cases: log2 ratio of Biotin-Ahx-Ub-VS probe labelling (fragment/DMSO); higher = less target engagement (more negative = stronger competition), active = hit call of the paper (q ≤ 0.05, log2 ratio ≤ -1)
Conditions in all cases: compound concentration: 200 uM; treatment time: 3 h
[1] = target: T1, ALG13 (UniProt Q9NP73)
T1 sequence (whole entry): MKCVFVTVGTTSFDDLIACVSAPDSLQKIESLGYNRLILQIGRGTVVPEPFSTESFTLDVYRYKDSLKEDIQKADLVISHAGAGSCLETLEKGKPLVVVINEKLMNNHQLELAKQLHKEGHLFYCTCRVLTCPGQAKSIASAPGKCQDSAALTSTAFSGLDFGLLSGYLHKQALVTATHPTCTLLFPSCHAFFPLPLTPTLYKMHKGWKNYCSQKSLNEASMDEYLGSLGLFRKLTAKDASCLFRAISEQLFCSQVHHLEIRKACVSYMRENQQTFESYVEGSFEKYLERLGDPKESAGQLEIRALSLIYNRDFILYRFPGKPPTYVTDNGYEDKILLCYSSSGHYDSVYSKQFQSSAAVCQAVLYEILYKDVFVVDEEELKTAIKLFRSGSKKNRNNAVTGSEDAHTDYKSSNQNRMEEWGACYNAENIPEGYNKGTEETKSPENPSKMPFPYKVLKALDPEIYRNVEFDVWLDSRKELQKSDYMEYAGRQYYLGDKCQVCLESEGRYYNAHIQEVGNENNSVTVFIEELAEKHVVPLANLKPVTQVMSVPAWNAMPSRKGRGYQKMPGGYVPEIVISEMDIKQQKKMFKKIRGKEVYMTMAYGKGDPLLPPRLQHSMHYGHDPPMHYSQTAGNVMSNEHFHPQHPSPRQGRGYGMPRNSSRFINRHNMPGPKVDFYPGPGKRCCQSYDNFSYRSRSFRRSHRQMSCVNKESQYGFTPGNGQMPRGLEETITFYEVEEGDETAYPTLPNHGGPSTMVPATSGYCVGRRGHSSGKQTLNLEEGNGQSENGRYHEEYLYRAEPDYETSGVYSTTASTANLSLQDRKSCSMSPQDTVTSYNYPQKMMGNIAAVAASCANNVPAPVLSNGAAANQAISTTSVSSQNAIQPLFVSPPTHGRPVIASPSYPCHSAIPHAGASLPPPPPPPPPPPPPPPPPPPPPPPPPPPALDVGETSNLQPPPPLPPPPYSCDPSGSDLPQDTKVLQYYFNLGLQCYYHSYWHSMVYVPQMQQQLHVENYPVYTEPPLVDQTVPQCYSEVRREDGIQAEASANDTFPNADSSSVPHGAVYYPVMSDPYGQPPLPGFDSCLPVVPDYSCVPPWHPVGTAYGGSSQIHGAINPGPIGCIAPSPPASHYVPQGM
Outline: (§1)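 Average log2 ratios of fragment over vehicle were obtained by unpaired t-test from global-median-normalised Spectronaut label-free quantities. Proteins with ≥2 unique peptides were included. HEK293T lysate (495 µg per sample) was treated in triplicate with fragment at 200 µM or vehicle for 3 h, then with Biotin-Ahx-Ub-VS at 0.5 µM final for 1 h, and labelled DUBs were NeutrAvidin-enriched and run by diaPASEF LC-MS/MS.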

[2] = target: ATXN3 (UniProt P54252)
Sequence of ATXN3 (P54252 whole entry): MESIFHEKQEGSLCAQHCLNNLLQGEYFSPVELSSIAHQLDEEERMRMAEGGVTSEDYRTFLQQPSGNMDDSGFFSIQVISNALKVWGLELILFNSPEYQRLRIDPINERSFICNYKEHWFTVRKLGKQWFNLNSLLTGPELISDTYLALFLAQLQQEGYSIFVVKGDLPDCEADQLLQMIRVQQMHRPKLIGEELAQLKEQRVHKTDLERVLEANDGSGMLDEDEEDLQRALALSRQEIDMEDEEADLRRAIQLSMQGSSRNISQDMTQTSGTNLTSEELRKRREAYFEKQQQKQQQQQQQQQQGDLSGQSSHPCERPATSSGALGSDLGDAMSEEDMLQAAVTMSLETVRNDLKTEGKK
Outline: as §1

[3] = target: T2, BAP1 (UniProt Q92560)
T2 sequence (whole entry): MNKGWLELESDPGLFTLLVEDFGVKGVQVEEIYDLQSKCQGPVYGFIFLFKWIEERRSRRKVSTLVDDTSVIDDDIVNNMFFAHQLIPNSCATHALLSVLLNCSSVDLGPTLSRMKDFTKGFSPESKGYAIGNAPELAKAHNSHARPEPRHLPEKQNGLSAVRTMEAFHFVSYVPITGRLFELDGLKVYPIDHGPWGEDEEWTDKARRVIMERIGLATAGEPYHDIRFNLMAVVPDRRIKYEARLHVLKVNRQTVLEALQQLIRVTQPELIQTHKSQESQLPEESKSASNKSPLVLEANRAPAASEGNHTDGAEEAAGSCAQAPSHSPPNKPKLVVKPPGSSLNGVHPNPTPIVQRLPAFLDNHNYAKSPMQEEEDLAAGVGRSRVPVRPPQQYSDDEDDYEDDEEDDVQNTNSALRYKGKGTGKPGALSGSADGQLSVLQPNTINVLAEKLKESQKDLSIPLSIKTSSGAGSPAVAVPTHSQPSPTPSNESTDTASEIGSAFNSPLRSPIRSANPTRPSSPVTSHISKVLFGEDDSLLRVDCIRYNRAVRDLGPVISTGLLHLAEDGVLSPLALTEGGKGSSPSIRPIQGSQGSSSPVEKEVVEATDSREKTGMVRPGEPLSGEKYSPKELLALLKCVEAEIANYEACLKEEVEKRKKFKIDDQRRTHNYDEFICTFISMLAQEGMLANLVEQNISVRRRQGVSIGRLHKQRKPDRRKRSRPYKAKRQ
Outline: as §1

[4] = target: EIF3F (UniProt O00303)
Sequence of EIF3F (O00303 whole entry): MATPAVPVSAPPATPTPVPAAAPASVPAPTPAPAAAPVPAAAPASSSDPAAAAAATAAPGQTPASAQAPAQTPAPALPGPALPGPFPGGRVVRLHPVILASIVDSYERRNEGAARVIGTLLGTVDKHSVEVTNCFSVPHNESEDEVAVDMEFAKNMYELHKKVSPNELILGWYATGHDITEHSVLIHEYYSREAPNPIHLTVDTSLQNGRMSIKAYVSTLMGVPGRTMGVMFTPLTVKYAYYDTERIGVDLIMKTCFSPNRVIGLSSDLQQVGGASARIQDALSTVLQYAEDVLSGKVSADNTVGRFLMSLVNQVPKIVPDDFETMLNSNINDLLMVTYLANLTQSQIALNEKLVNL
Outline: as §1

[5] = target: EIF3H (UniProt O15372)
Sequence of EIF3H (O15372 whole entry): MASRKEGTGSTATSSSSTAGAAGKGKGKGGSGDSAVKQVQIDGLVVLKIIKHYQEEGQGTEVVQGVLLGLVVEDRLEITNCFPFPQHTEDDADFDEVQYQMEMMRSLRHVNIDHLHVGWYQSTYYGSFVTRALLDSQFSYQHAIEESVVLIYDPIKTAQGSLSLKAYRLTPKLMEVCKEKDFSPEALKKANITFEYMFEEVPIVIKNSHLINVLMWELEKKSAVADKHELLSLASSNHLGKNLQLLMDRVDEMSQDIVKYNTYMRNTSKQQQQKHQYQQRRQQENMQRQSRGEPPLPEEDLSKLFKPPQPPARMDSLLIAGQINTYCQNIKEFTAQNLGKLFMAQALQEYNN
Outline: as §1

[6] = target: T3, FAM105A (UniProt Q9NUU6)
T3 sequence (whole entry): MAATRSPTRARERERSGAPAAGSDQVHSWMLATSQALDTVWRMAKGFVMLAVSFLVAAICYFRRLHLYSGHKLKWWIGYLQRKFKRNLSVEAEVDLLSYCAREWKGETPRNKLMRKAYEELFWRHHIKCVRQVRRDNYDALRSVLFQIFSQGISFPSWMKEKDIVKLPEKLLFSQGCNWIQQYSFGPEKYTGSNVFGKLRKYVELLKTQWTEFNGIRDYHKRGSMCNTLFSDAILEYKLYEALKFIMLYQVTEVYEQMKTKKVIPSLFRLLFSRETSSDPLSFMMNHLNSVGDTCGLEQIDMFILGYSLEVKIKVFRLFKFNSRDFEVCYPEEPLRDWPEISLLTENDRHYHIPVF
Outline: as §1

[7] = target: OTUB1 (UniProt Q96FW1)
Sequence of OTUB1 (Q96FW1 whole entry): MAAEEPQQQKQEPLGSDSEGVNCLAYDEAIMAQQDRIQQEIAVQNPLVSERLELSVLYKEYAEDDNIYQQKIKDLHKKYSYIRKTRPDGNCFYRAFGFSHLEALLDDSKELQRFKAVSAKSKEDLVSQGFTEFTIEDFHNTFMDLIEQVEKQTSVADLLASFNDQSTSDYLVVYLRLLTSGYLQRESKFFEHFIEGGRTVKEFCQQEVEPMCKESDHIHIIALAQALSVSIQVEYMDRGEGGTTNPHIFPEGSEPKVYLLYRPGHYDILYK
Outline: as §1

[8] = target: T4, OTUD4 (UniProt Q01804)
T4 sequence (whole entry): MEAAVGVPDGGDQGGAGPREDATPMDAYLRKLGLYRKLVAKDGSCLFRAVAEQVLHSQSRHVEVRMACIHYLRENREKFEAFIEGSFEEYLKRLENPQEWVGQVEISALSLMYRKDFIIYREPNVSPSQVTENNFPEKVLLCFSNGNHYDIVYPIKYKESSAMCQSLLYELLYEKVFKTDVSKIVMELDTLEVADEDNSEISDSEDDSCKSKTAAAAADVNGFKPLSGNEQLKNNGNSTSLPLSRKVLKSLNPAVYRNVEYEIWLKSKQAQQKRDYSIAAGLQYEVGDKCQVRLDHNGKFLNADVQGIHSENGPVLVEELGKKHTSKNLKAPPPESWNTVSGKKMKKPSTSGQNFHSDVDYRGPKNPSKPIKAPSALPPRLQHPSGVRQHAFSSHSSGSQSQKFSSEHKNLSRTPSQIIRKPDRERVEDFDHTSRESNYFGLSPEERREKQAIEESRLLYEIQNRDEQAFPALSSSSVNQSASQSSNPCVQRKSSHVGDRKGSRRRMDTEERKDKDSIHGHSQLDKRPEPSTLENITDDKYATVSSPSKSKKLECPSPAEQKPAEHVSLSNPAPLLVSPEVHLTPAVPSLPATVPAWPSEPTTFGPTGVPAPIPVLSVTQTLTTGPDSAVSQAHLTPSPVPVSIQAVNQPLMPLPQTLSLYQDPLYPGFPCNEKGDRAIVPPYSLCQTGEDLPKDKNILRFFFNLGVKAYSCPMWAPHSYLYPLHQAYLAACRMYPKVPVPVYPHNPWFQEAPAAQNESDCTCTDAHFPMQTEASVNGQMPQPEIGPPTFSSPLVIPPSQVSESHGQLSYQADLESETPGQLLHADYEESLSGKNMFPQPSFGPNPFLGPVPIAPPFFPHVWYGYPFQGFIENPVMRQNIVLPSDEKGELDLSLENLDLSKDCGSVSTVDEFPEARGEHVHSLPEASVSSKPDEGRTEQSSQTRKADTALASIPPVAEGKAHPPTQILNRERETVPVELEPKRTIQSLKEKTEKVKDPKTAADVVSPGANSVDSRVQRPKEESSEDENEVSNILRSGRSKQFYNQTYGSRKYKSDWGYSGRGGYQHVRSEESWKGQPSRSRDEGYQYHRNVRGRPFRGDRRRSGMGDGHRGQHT
Outline: as §1

[9] = target: T5, OTUD5 (UniProt Q96G74)
T5 sequence (whole entry): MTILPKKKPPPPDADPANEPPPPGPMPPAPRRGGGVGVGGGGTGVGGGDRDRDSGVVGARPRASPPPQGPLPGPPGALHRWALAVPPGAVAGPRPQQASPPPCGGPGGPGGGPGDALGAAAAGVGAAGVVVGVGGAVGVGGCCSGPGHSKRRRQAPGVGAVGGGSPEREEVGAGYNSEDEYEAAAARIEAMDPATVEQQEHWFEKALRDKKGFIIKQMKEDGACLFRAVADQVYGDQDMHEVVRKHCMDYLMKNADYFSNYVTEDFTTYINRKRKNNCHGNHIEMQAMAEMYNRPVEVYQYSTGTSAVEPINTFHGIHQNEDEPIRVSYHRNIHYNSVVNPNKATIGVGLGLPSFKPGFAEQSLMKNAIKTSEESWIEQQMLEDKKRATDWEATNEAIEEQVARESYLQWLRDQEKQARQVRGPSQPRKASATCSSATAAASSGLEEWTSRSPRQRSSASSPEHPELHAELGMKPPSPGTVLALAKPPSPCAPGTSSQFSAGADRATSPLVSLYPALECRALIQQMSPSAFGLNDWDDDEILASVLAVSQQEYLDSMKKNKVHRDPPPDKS
Outline: as §1

Measured: log2 ratio of Biotin-Ahx-Ub-VS probe labelling

CS(=O)(=O)N1CCCN(C(=O)CCl)CC1
inactive: [1] -0.306 | [2] -0.428 | [3] -0.451 | [4] -0.0174 | [5] 0.332 | [6] -0.12 | [7] -0.478 | [8] -0.3 | [9] -0.335
